What all share (test): NCI-60 one-dose screen, 48 h (100 = growth as untreated, 0 = no growth, -100 = all killed)
Holding throughout (conditions): 10 µM unless noted

Test [1] concerns RPMI-8226 leukemia.
The subject of test [2] is OVCAR-8 ovarian.
Test [3] concerns OVCAR-5 ovarian.
The test system of test [4] is SK-OV-3 ovarian.
In test [5] the test system is OVCAR-3 ovarian.
Test [6] concerns HS 578T breast.
In test [7] the test system is NCI/ADR-RES ovarian.
Test [8] concerns T-47D breast.
Test [9] relates to IGROV1 ovarian.
The subject of test [10] is OVCAR-4 ovarian.

About 83,000 compounds went through this panel and 20% of them were active in at least one assay; those are over-represented in the sample as a whole.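 In brief: 96-well plates, 48 h treatment, single concentration, percent growth endpoint.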 Values without a mark were called inactive. Activity calls are given as the source filed them. Rule for the calls: active = growth percent below 10; inactive = the rest.

`N#C/C(=C1\SC(=O)CN1c1ccccc1)c1nc2ccccc2s1`: the growth is 83.7% in test [1]; 94.9% in test [2]; 103% in test [3]; 99.1% in test [4]; 87% in test [5]; 94.3% in [6]. For the same compound, the growth is 89.2% in test [7] and 73.6% in [8].
On to `O=C1/C(=C\c2ccc[nH]2)c2ccccc2N1c1ccccc1`, for which the growth in test [1] was 94.4%; in [2] it was 102%; in test [3], 87.9%; in test [9] it was 84.5%; in [5] it was 112%; in test [6] it was 92.3%. For the same compound, in [7], the growth was 90.2%.
As to `COc1ccccc1C1=C(Br)C(=O)c2nc(C)ccc2C1=O`, the growth in test [1] is 104%; in test [2] it was 96.8%; in [3], 110%; in test [9], 97.3%; in test [5] it was 81%; in test [6], 104%. The growth in test [7] is 107%; in [8], 69.6%.
On to `CCOC(=O)c1cc2c(n1Cc1cc(OC)c(OC)c(OC)c1)-c1oncc1CCC2`, for which the growth in test [1] is 16.8%; in test [2], 16.6%; in test [3], 56.2%; in [4] it was 11.2%; in test [9], 33.3%; in [5], -22% (active). Besides, the growth in test [6] was 18.2%; in [7], 3.55% (active); in test [8] it was 74%.
`COc1cccc(-c2nn(C)c3sc(C(=O)NCCN4CCN(c5ccccc5F)CC4)cc23)c1`: the growth is -18.3% (active) in test [1]; 88% in test [2]; 88.4% in test [3]; 88.7% in test [4]; 65.2% in test [9]; 64.9% in [5]. Moreover, the growth is 63% in test [6], 84.9% in test [7] and 57.4% in [8].
On to `CCOc1ccc(-c2nonc2NC(=O)c2cccc(C)c2)cc1OCC`, for which the growth in test [1] was 9.09% (active); in test [2], 79.5%; in test [3], 89.4%; in test [4], 96.2%; in test [9] it was 68.3%; in [5] it was 68.1%. The results for the growth in [6], in test [7] and in [8] were 85.4%, 67.5% and 84.3%, respectively.
Regarding `O=C(CN1C(=O)/C(=C\c2ccc(Cl)cc2)SC1=S)Nc1ncc(Cc2ccc(Cl)cc2)s1`, the growth in test [1] is 102%; in test [2], 101%; in test [3], 104%; in test [4], 104%; in test [9], 103%; in [5] it was 108%. The growth in test [6] was 98.9%; in test [7], 104%; in test [8], 105%.
As to `C=C(C)CCC(C)N1CCC(N2CCC(C(=O)NCCc3ccccc3)CC2)CC1` (stereo not given), the growth in test [1] was 4.75% (active); in test [2], 75.6%; in test [3], 92.2%; in [4], 52.9%; in [9], 69.5%; in test [5] it was -15.2% (active). The growth is 56.6% in test [6], 59.9% in test [7] and 60.9% in test [8].
Turning to `CCOC(=O)c1c(Cl)c2c(n1Cc1ccccc1)-c1oncc1CCC2`, the growth was 50.6% in [1]; 84.3% in test [2]; 95.3% in test [3]; 95.2% in test [4]; 75.1% in test [9]; 39.5% in test [5]. Besides, the values for the growth in test [6], in test [7] and in [8] were 69.7%, 43.5% and 80.7%, respectively.
For the compound `c1ccc(-c2ccc(-c3nc4ccccc4[nH]3)cc2)cc1`, the growth is 51.2% in [1]; 89.4% in [2]; 106% in test [3]; 89.3% in test [4]; 75.1% in test [9]; 86.2% in [5]. The growth in test [6] is 94.5%; in test [7], 86.7%; in [8], 86.6%.
`COc1ccc2occ(C3=C(c4c[nH]c5ccccc45)C(=O)NC3=O)c2c1`: the growth in [1] is 53%; in test [2], 63.9%; in test [3] it was 68.6%; in [9], 41.5%; in test [5], 26.8%; in test [6], 33.9%. Besides, the growth was 20.5% in [7] and 57% in test [8].
In the case of `O=c1c(-c2nc3ccccc3[nH]2)cc2ccccc2n1Cc1cn(Cc2ccccc2Cl)nn1`, the growth in test [1] was 12.4%; in [2], 50.4%; in test [3], 78.2%; in [9], 27.9%; in test [5] it was 19.8%; in test [6], 19.2%. In addition, the growth in [7] was 40.6%; in test [8] it was 66.4%.
For `O=CCCCC(O)C=O` (stereo not given), the growth in test [2] was 106%; in test [3] it was 106%; in test [10] it was 103%; in [4], 104%; in test [9], 108%; in [5] it was 109%. Further, the results for the growth in test [6], in test [7] and in [8] were 98.1%, 99.2% and 95.9%, respectively.
On to `Cc1ccc2nc(NC(=O)CSC(=S)N3CCN(c4ccccc4)CC3)sc2c1`, for which the growth is 79.3% in test [1]; 95.6% in test [3]; 92.7% in test [10]; 111% in test [4]; -4.12% (active) in [9]; 104% in test [5]. For the same compound, the growth was 104% in test [6], 88.2% in test [7] and 85.7% in [8].

The record behind these values is PubChem BioAssay (NCI).
